Data as given in the supplement of paper PMC10849652.
The full data set covers some 7,900 targets. This sample favours those with a hit. About 0.6% of all pairs of compound and target were hits. Unmarked numbers belong to inactive results.

What follows are targets tested with COC1=CC=C(C=C1)CN2C=CC3=C2C=C(C=C3)C(=O)NO (assay: log2 fold change, soluble protein after heating vs DMSO (PISA); higher = thermal stabilisation; K562 cells, 10 uM, 30 min; active = over 0.2 and 3.5 SD of the protein, either way, in both replicates (recomputed)).
Procedure, shortened: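 Aliquots of K562 cells (2×10^6 cells/mL) treated with 10 μM compound for 30 min were heated for 3 min over 48°C-58°C. After pooling and extraction in PBS with 0.5% NP-40 at 4°C, soluble protein from a 21,000xg, 90 min spin was quantified by TMTpro 16plex LC-MS/MS with channel sums equalised. Thermal stability is expressed against control samples, from duplicates, as a log2 fold change.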

Sequence of UniProt P14854 (P14854 whole entry, looked up): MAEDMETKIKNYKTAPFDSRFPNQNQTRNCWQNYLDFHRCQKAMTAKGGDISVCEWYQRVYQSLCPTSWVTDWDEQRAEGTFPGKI
Sequence of UniProt P50416 (P50416 whole entry, looked up): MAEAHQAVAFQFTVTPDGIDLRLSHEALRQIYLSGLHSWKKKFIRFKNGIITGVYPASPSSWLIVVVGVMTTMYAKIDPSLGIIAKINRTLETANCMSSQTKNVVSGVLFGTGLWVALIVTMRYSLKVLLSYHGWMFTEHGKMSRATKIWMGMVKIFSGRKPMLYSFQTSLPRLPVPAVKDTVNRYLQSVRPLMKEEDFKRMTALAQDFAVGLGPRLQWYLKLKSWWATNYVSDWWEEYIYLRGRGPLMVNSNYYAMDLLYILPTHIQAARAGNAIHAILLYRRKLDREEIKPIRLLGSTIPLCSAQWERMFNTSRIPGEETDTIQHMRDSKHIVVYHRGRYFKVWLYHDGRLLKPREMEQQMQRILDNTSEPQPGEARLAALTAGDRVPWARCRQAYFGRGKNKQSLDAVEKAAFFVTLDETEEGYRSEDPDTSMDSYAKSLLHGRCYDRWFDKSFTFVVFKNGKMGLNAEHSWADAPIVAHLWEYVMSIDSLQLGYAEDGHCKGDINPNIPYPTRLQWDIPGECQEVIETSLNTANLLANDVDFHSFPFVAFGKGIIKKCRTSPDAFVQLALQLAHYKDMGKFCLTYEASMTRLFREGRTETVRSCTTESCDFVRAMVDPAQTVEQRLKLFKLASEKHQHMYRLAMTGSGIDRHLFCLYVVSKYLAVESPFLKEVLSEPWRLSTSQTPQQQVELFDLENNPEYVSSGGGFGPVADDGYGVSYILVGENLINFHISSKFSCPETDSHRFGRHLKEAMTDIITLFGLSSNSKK
Sequence of UniProt P00915 (P00915 whole entry, looked up): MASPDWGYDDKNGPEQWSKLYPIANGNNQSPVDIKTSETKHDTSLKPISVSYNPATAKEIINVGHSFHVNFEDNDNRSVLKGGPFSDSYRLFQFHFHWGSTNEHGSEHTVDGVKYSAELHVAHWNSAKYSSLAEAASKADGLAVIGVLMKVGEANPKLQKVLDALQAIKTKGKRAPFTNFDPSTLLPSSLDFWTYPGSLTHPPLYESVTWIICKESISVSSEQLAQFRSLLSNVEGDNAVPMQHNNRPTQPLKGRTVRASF
Sequence of UniProt Q8N1A6 (Q8N1A6 whole entry, looked up): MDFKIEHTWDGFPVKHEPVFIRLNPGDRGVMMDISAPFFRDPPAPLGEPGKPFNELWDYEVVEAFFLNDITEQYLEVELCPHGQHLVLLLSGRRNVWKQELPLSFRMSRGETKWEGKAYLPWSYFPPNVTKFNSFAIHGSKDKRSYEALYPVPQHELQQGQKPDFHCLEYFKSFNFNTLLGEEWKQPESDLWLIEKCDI
Sequence of UniProt Q86X83 (Q86X83 whole entry, looked up): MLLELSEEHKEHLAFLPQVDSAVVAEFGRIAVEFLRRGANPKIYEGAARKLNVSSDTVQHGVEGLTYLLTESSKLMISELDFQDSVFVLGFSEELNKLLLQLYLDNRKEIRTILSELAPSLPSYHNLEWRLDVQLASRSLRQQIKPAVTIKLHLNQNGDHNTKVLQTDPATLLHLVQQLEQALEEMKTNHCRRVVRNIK
Sequence of UniProt P86791 (P86791 whole entry, looked up): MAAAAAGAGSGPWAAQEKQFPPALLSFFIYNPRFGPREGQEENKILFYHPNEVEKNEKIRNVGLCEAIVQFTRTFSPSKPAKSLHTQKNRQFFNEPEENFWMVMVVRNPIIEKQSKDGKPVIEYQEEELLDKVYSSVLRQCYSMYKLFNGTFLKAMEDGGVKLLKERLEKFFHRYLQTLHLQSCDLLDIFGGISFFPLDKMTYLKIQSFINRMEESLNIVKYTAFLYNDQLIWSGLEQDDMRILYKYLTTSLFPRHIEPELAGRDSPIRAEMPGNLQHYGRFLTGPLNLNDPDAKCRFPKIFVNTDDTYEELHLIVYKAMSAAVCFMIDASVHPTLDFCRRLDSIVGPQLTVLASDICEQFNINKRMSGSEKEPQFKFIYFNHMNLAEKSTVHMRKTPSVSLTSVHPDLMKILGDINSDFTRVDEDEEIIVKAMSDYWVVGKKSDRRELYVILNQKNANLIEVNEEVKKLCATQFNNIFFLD
Sequence of UniProt P19397 (P19397 whole entry, looked up): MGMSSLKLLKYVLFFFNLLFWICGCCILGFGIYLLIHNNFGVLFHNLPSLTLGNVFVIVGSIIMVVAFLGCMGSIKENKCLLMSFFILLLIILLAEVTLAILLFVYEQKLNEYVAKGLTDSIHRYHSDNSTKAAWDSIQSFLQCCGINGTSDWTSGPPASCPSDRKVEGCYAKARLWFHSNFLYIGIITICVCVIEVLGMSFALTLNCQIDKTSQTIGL
Sequence of UniProt O75976 (O75976 whole entry, looked up): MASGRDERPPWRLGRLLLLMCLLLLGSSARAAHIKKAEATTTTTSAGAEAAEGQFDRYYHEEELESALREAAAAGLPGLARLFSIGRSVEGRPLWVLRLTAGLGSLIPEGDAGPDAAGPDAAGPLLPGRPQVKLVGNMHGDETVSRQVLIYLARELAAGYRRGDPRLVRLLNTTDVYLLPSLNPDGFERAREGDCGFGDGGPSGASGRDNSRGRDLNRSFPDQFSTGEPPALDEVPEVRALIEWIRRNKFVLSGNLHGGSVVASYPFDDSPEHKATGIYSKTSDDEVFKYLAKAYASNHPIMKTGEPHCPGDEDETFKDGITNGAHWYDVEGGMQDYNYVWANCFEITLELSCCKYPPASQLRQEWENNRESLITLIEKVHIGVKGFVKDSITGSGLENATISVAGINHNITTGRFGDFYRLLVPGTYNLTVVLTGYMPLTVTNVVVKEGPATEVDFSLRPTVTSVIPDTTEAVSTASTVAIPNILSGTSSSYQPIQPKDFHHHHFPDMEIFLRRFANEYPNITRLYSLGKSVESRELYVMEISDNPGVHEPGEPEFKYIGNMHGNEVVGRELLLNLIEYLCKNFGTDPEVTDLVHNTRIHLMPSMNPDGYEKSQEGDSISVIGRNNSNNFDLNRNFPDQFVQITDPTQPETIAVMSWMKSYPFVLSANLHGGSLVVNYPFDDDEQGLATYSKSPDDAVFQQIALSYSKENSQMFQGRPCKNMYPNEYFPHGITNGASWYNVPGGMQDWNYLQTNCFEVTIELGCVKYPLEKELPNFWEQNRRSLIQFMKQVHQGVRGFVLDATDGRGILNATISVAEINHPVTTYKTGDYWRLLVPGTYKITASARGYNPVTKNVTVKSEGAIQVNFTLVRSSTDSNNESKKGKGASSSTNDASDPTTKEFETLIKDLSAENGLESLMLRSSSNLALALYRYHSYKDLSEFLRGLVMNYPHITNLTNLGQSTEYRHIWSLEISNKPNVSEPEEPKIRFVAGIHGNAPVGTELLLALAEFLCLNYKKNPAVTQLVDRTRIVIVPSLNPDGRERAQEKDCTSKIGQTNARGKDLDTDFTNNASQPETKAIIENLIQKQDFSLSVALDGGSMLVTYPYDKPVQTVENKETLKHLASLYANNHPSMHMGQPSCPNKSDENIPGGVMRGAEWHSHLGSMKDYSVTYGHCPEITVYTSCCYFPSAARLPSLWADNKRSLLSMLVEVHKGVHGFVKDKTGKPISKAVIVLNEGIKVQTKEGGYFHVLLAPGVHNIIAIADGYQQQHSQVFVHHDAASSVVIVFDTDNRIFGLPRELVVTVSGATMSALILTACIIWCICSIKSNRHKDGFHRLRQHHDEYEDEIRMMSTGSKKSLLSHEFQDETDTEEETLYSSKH
Sequence of UniProt O95319 (O95319 whole entry, looked up): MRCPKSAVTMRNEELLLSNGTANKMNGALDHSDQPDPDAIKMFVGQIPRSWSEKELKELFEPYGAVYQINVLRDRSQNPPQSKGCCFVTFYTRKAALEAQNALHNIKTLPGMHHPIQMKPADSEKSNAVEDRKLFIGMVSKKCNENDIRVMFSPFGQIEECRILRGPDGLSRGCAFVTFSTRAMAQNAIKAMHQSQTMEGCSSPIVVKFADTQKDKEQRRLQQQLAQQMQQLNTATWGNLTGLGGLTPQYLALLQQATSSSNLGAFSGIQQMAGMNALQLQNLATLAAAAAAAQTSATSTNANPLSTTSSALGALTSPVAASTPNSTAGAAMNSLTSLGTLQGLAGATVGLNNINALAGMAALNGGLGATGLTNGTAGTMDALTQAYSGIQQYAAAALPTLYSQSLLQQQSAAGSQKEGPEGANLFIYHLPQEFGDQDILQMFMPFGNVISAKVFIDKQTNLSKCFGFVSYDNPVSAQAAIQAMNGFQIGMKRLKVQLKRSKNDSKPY
Sequence of UniProt P48730 (P48730 whole entry, looked up): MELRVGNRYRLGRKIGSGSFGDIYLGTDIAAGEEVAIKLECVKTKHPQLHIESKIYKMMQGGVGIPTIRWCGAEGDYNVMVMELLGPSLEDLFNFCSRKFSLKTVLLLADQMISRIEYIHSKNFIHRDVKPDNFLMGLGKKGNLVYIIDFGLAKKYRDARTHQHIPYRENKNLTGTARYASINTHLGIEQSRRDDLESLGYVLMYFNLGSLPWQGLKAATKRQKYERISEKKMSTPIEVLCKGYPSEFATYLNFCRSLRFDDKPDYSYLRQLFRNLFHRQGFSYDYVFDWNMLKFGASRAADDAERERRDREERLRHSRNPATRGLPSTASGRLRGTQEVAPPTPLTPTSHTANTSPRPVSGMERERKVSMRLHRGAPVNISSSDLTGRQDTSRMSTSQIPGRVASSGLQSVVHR
Sequence of UniProt Q96MX0 (Q96MX0 whole entry, looked up): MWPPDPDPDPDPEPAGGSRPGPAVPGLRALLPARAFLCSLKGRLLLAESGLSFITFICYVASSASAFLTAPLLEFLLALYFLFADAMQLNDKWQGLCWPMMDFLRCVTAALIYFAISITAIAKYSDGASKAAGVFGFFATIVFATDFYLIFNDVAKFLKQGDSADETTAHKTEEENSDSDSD
Sequence of UniProt Q9P031 (Q9P031 whole entry, looked up): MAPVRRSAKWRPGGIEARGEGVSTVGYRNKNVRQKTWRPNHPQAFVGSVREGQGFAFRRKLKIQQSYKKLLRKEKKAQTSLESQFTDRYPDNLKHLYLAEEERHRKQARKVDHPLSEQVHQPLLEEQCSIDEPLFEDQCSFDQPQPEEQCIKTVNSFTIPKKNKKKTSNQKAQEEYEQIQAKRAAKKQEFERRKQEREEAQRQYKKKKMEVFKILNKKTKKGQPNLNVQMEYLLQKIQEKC

Target	log2 fold change
CSNK1D (UniProt P48730)	0.045
C9orf72 (UniProt Q96LT7)	-0.06
CKS1B (UniProt P61024)	-0.045
CDC123 (UniProt O75794)	0.005
CASP2 (UniProt P42575)	0.122
C4orf33 (UniProt Q8N1A6)	-0.055
CCNK isoform 4 (UniProt O75909)	-0.067
CDK12 (UniProt Q9NYV4)	-0.019
COX5B (UniProt P10606)	0.012
CELF2 isoform 3 (UniProt O95319)	0.115
CDK5 (UniProt Q00535)	0.004
CDK6 (UniProt Q00534)	-0.012
CMTM3 (UniProt Q96MX0)	-0.122
COQ9 (UniProt O75208)	0.02
CHEK1 (UniProt O14757)	0.005
CBS (UniProt P35520)	-0.225 (active)
CPT1A (UniProt P50416)	0.073
CDK5RAP1 (UniProt Q96SZ6)	-0.395 (active)

Target	log2 fold change
CES2 isoform 4 (UniProt O00748)	-0.099
COX6B1 (UniProt P14854)	-0.08
CTBS (UniProt Q01459)	-0.006
CNOT1 (UniProt A5YKK6)	0.002
CETN2 (UniProt P41208)	-0.114
COMMD2 (UniProt Q86X83)	-0.039
CCZ1 (UniProt P86791)	0.052
CA1 (UniProt P00915)	-0.022
CDK13 (UniProt Q14004)	-0.323
CPD (UniProt O75976)	0.022
CDKN2AIP (UniProt Q9NXV6)	0.059
CD151 (UniProt P48509)	-0.045
CDK5RAP3 isoform 4 (UniProt Q96JB5)	-0.008
CD53 (UniProt P19397)	-0.1
CD55 isoform 7 (UniProt P08174)	-0.115
C9orf64 (UniProt Q5T6V5)	0.07
CNOT2 (UniProt Q9NZN8)	-0.006
CCDC59 (UniProt Q9P031)	0.024
